# A number with no mark means an inactive call. How the calls were made is not given here.
# Target: Pantothenate synthetase (Mycobacterium tuberculosis (strain ATCC 25618 / H37Rv)) (UniProt P9WIL5)
# Test: Coupled enzyme confirmation of inhibitors against recombinant Mtb PanC (AID 375);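 further: 0% = full reaction with vehicle and 100% = no enzyme background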
# Conditions: coupled enzyme assay; at 10 µM, hits give high values
# Chain of Pantothenate synthetase (Mycobacterium tuberculosis (strain ATCC 25618 / H37Rv)) (P9WIL5 whole entry, looked up): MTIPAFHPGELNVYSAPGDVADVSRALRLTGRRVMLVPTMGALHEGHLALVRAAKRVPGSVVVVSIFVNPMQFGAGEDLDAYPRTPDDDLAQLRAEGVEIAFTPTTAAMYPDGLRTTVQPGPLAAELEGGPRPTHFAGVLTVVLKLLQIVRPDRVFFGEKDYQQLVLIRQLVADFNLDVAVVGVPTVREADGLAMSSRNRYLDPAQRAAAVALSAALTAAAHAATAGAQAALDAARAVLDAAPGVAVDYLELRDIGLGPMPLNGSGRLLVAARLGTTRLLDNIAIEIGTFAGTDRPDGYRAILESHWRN
row,Structure (SMILES),inhibition [%]
1,COc1cc2c(cc1OC)C(c1cccnc1)CC(=O)N2 (stereo not given),5
2,CC(C)NC(=O)c1ccc2c(c1)nnn2C,0
3,CCOC(=O)CSc1nc2cc(C(=O)NCc3ccco3)ccc2c(=O)n1-c1ccc(F)cc1,3
4,CNC(=O)c1nnn(Cc2ccccc2)c1NC(C)=O,2
5,CCOC(=O)Cc1ccc(NS(=O)(=O)c2ccc(SC)cc2)cc1,0
6,O=S(=O)(c1cccs1)N1CCN(Cc2nc3ccccc3s2)CC1,0
7,CCn1cc(C(=O)NCCC2=CCCCC2)c(=O)c2cc(S(=O)(=O)N(C)C)ccc21,0
8,CCC(C(=O)NC1CCCC1)N(Cc1ccco1)C(=O)Cn1nnc(-c2ccc(C)cc2)n1 (stereo not given),5
9,Cc1ccc(N2CC(C(=O)Nc3nnc(C)s3)CC2=O)cc1 (stereo not given),6
10,COC(=O)C1(C#N)C(c2ccccc2)C1(C(=O)OC)C(=O)OC (stereo not given),0
11,Cc1cc(=O)[nH]c(=S)n1-c1ccccc1,17
12,Cc1cc(C)nc(Sc2ccc3nnc(C(F)(F)C(F)(F)C(F)(F)F)n3n2)n1,6
13,Cc1ccnc(NC(=O)C2CCC(CNc3c(N4CCCC4)c(=O)c3=O)CC2)c1 (stereo not given),0
14,COc1ccc(OC)c(C(=O)COC(=O)c2cc(C)oc2C)c1,11
15,COc1ccc(OC)c(N(CC(=O)Nc2cccnc2)S(=O)(=O)c2ccc(OC)c(OC)c2)c1,0
16,CCOC(=O)c1c(C)n(OCc2ccccc2)c2ccc3c(no[n+]3[O-])c12,0
17,CCOC(=O)c1ccccc1NC(=O)COC(=O)C1=COCCO1,0
18,COc1ccc(N2CCN(C(=O)C(C)(C)Oc3ccc(Cl)cc3)CC2)cc1,0
19,COc1ccccc1C(=O)N1CCNC(=O)C1CC(=O)Nc1ccc(Cl)cc1 (stereo not given),0
20,COc1ccc(CNc2oc(COc3ccccc3Cl)nc2C#N)cc1,0

row,Structure (SMILES),inhibition [%]
1,O=S(=O)(c1ccc(OCC(O)CN2CCC(Cc3ccccc3)CC2)cc1)N1CCOCC1 (stereo not given),1
2,CC12CN3CC(C)(CN(C1)C3c1ccc(Cl)cc1Cl)C2=O (stereo not given),0
3,Cn1c(CCNC(=O)c2ccco2)nc2cc(NC(=O)C3CCCCC3)ccc21,0
4,Cc1oc2c(c1C(=O)NCc1ccccc1)CCCC2,0
5,Cc1ccc(-n2ncc3c(N4CCCC(C)C4)ncnc32)c(C)c1 (stereo not given),5
6,CCc1ccc(NC(=O)CS(=O)CC(=O)NCC2OCCc3ccccc32)cc1 (stereo not given),0
7,S=C(NCC1CCCO1)n1nnc2ccccc21 (stereo not given),6
8,CCOc1cc(/C=N/n2cnnc2)cc(Br)c1O,0
9,Cc1nnc2sc(-c3cccc(NC(=O)c4cccnc4)c3)nn12,0
10,C#CCNc1c(C)c(C)nc2ncnn12,4
11,Fc1cccc(Cl)c1Cn1nnc2c(NCc3ccccn3)ncnc21,0
12,COc1cccc(CNC(=O)CCn2c(=O)oc3ccccc32)c1,0
13,O=C(NC(C(=O)c1ccccc1)n1ccc(=O)[nH]c1=O)c1ccccc1 (stereo not given),0
14,CCOC(=O)c1c(C)oc2ccc(O)c(CN3CCCCC3)c12,12
15,CCOC(=O)c1[nH]c(=O)c2ccccc2c1O,0
16,CCCOc1ccc2ccccc2c1/C=N/n1cnnc1,5
17,COc1ccccc1CC(=O)NCc1ccc2c(c1)OCO2,0
18,Cn1c(=O)c2ncn(CC(=O)NCCOc3ccc(C(C)(C)C)cc3)c2n(C)c1=O,0
19,O=C(NC1CCc2ccccc21)C1CCN(S(=O)(=O)c2ccc(-n3cnnn3)cc2)CC1 (stereo not given),10
20,Cc1ccc(NC(=O)C2CCCN(S(=O)(=O)c3cnc[nH]3)C2)cc1C (stereo not given),11

# From PubChem BioAssay
